Results filed as inconclusive are left out. A number with no mark means an inactive call. The call rests on the fitted dose curve; in most records, active means well fitted cell-killing curve with a large enough effect; inconclusive means small, poorly fitted or top-dose-only effect; inactive means flat fitted curve, though single readings scatter.
Assay: qHTS of pediatric cancer cell lines to identify multiple opportunities for drug repurposing: Primary screen for RD cells (AID 1347104); further: nearly all actives have a fitted effect of over 55% in size
Conditions: RD rhabdomyosarcoma viability, CellTiter-Glo luminescence, 48 h; series mostly up to 46 µM; activity change, negative = cytotoxic: at the top concentration
Source text: Drug repurposing or repositioning has been offered as a strategy for drug development in oncology programs. This approach has special potential for childhood cancers and other rare or orphan diseases, where the expected return on new drug development has been a disincentive to pharmaceuticals. […] In this project we exploit the poly-pharmacology of drugs to discover new indications via phenotypic screening of a panel of 19 well-characterized cell lines derived from solid tumors seen in children and adolescents. The goal is to identify approved drugs with previously unrecognized anticancer properties that has the potential to reveal new mechanisms and biological processes involved in carcinogenesis or drug resistance. We employed a titration-based paradigm (quantitative high-throughput screening or qHTS), where all compounds were tested at multiple concentrations for their effect on cell viability. Concentration-response curves (CRCs) were derived directly from the primary screen, and both potency and efficacy values were used to identify compounds with robust bioactivity profiles. We screened the NIH Chemical Genomics Center (NCGC) Pharmaceutical Collection (NPC) and Mechanism Interrogation Plate (MIPE) small molecule collections of approved and investigational compounds against these cell lines; and measured metabolically active cells after 48 hours of compound treatment as a proxy for cell viability. […] Assay Submitter: Nathalia J. Martinez, National Center for Advancing Translational Sciences, National Institutes of Health, Rockville, MD, USA; email: natalia.martinez@nih.gov Shen, M et al. Quantitative high-throughput phenotypic screening of pediatric cancer cell lines identifies multiple opportunities for drug repurposing. Oncotarget 2017 Dec 19;9(4):4758-4772. PMID 29435139.
The cells were obtained from University of North Carolina (UNC), Pediatric Preclinical Testing Program (PPT), and Coriell Institute (CI). qHTS cell viability assay: Cells were assayed in growth media at a density of 500-1,000 cells/well. Five microliters of cells were dispensed into 1,536-well, white, solid-bottom, TC-treated plates (Greiner Bio One) using a multidrop dispenser and incubated at 37 degrees C, 5% CO2, under a humidified atmosphere for 5 hours. Twenty-three nanoliters of compounds and controls (neutral control DMSO or positive control bortezomib at final concentration of 2.3 µM) were subsequently transferred by Kalypsys pintool. For primary screens, the MIPE collection was tested at 11-point dilutions (final concentrations range from 0.78 nM to 46 µM) and the NPC collection at 8-point dilutions (final concentrations range from 0.59 nM to 46 µM). Compounds tested in follow-up screens were assayed at 11-point dilutions. Cells were incubated for 48 hours, followed by addition of 3 µL of CellTiter-Glo (Promega). After a 15 min incubation at room temperature, samples were analyzed for luminescence intensity using a ViewLux High-throughput CCD imager equipped with clear filters.

| Compound | activity change, negative = cytotoxic |
| --- | --- |
| Cc1ccc(S(=O)(=O)NC(=O)NC2CCCCCCC2)cc1 | 12.9% |
| CC(CN(C)C)C(C)(O)Cc1ccc(Cl)cc1 (stereo not given) | 0.707% |
| COc1ccc2cc(CCC(C)=O)ccc2c1 | 10.8% |
| COc1nccnc1NS(=O)(=O)c1ccc(N)cc1 | 0.839% |
| CC(=O)NCc1c(I)c(NC(C)=O)c(I)c(C(=O)O)c1I | 16.5% |
| NC(=O)NS(=O)(=O)c1ccc(N)cc1 | 16.8% |
| O=C(O)/C=C/c1ccc(Cn2ccnc2)cc1 | 2.4% |
| CCN1CC(CCN2CCOCC2)C(c2ccccc2)(c2ccccc2)C1=O (stereo not given) | 0.698% |
| NS(=O)(=O)c1ccc(C(=O)O)cc1 | 11.7% |
| O=C(O)COC(=O)Cc1ccccc1Nc1c(Cl)cccc1Cl | 9.75% |
| Cc1ccc(S(=O)(=O)NC(=O)NC2CCCCC2)cc1 | 5.43% |
| CC(=O)N1C[C@H](O)C[C@H]1C(=O)O | 5.95% |
| CC(=O)Nc1ccc(C(=O)O)cc1 | 17.8% |
| CCOC(=O)OC(C)OC(=O)[C@@H]1N2C(=O)[C@@H](NC(=O)[C@H](N)c3ccccc3)[C@H]2SC1(C)C (stereo not given in full) | 14.7% |
| COc1ccc(C(=O)N2CCN(CC(=O)N3CCOCC3)CC2)cc1 | 14.3% |
| CCCCCC(C)N (stereo not given) | 9.11% |
| CCN(CC)S(=O)(=O)c1ccc(C(=O)O)cc1 | 1.88% |
| NS(=O)(=O)c1cc2c(cc1C(F)(F)F)NCNS2(=O)=O | -5.92% |
| CC(=O)OCC(=O)[C@@]1(O)CC[C@H]2[C@@H]3CCC4=CC(=O)C=C[C@]4(C)[C@@]3(F)[C@@H](O)C[C@@]21C | 2.14% |
| CC(=O)N(CC(O)CO)c1c(I)c(C(=O)NCC(O)CO)c(I)c(C(=O)NCC(O)CO)c1I (stereo not given) | 7.04% |

| Compound | activity change, negative = cytotoxic |
| --- | --- |
| CC(C)CCOC(=O)c1ccc(N(C)C)cc1 | 3.42% |
| CCCCCC(N)=O | 16.8% |
| CN1C(C)(C)CCCC1(C)C | -3.07% |
| O=C(O)CCCc1ccccc1 | -0.691% |
| NS(=O)(=O)c1cc(-c2nn[nH]n2)c(NCc2cccs2)cc1Cl | 9.95% |
| CC1CCc2cc(F)cc3c(=O)c(C(=O)O)cn1c23 (stereo not given) | 11.1% |
| C[C@H]1COc2c(C3(N)CC3)c(F)cc3c(=O)c(C(=O)O)cn1c23 | 10% |
| Cc1[nH]c(C)c(Cl)c(=O)c1Cl | 5.27% [at 16.1 µM] |
| NCC1CCC(C(=O)Oc2ccc(CCC(=O)O)cc2)CC1 (stereo not given) | 13.3% |
| O=C(O)[C@@H]1[C@H]2C[C@H]3c4[nH]c5ccccc5c4CCN3C[C@@H]2CC[C@@H]1O | 4.72% |
| OCCN1C[C@H](O)[C@@H](O)[C@H](O)[C@H]1CO | 6.86% |
| CN(C(=O)c1c(O)c2ccccc2n(C)c1=O)c1ccccc1 | 7.59% |
| CC(CSC(=O)c1ccccc1)C(=O)N1C[C@@H](Sc2ccccc2)C[C@H]1C(=O)O (stereo not given in full) | 9.07% [at 16.1 µM] |
| O=S1(=O)OC(c2ccc(O)cc2)(c2ccc(O)cc2)c2ccccc21 | -6.14% |
| CCCCCCCCCCCCCCCCN | 7.54% |
| Cc1cc(O)cc(C)c1Cl | 15% |
| O=C(O)Cc1ccc(CCNS(=O)(=O)c2ccc(Cl)cc2)cc1 | 0.0902% |
| CCC(C)(CN(C)C)OC(=O)c1ccccc1 (stereo not given) | 3.51% |
| O=C(CN1CCNCC1)NC1CCCCC1 | -2.81% |
| CC(C)=CCC/C(C)=C/CO | 11.3% |

Source: PubChem BioAssay (NCATS)
